# Results as given in article PMC7862700, “An all-to-all approach to the identification of sequence-specific readers for epigenetic DNA modifications on cytosine”.
# Columns and labels:
# Experiment in all cases: DAPPL (digital affinity profiling via proximity ligation, sequencing); 10 mM Tris-HCl pH 7.5, 50 mM NaCl, 1 mM DTT, 4% glycerol, room temperature, 30 min; GST-TFs on glutathione beads, 16-mer random dsDNA library, 0.1% formaldehyde crosslink after washing; high values mean tight binding
# FEV = biological target: T1, FEV (Homo sapiens, UniProt Q99581 1-238); settings: protein: recombinant; tags: N-terminal GST; dsDNA, one strand shown
# T1 sequence: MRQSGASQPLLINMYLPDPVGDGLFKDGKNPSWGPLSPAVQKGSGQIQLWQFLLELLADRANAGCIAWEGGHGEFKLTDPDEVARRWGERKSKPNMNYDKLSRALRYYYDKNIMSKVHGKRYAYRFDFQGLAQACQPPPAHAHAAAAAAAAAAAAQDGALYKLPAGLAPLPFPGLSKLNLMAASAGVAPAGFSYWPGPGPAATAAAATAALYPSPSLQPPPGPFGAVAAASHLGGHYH
# Procedure, shortened: (§1)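 Beads coated with glutathione captured GST-fused human transcription factors that had been expressed in yeast, and the factors were then given DNA barcodes and pooled with a tag-only sample. The pools were incubated with 200 nmole of a random double-stranded 16-mer DNA library in Tris/NaCl/DTT/glycerol buffer for 30 min at room temperature, washed, crosslinked with 0.1% formaldehyde and proximity-ligated with BsaI/T4 ligase at 37 °C for 1 h. PCR amplification and Illumina NextSeq500 sequencing came last. Binding signal is each hexamer's read frequency for a factor divided by its frequency for the tag-only sample.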
# ETV5 = ETV5 (Homo sapiens, UniProt P41161 1-510); settings: protein: recombinant; tags: N-terminal GST; dsDNA, one strand shown
# Procedure, shortened: as §1
# HSF1 = HSF1 (Homo sapiens, UniProt Q00613 1-529); settings: protein: recombinant; tags: N-terminal GST; chain copies: 3; dsDNA, one strand shown
# Procedure, shortened: as §1
# SPIC = biological target: T2, SPIC (Homo sapiens, UniProt Q8N5J4 1-248); settings: protein: recombinant; tags: N-terminal GST; dsDNA, one strand shown
# T2 sequence: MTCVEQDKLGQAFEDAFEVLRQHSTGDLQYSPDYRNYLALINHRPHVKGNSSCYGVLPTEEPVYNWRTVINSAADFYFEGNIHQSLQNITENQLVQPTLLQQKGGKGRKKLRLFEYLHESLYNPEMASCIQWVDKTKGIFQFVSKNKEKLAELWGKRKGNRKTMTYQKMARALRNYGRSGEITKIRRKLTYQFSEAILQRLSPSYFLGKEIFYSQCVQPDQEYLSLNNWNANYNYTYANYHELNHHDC
# Procedure, shortened: as §1
# ELF4 = ELF4 (Homo sapiens, UniProt Q99607 1-663); settings: protein: recombinant; tags: N-terminal GST; dsDNA, one strand shown
# Procedure, shortened: as §1
# ELK4 = biological target: T3, ELK4 (Homo sapiens, UniProt P28324-2 1-405); settings: protein: recombinant; tags: N-terminal GST; dsDNA, one strand shown
# T3 sequence: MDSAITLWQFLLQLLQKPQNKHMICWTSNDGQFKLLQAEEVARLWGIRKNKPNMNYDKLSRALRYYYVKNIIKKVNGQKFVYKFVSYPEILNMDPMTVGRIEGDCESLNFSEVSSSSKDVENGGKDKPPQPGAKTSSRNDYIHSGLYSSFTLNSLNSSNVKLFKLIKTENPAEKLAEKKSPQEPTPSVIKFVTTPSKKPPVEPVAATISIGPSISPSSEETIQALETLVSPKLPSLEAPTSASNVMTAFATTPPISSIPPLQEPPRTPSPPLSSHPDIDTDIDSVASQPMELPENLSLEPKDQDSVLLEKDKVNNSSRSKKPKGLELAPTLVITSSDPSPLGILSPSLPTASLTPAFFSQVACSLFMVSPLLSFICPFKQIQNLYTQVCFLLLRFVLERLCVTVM
# Procedure, shortened: as §1
# ETV2 = biological target: T4, ETV2 (Homo sapiens, UniProt O00321 1-342); settings: protein: recombinant; tags: N-terminal GST; dsDNA, one strand shown
# T4 sequence: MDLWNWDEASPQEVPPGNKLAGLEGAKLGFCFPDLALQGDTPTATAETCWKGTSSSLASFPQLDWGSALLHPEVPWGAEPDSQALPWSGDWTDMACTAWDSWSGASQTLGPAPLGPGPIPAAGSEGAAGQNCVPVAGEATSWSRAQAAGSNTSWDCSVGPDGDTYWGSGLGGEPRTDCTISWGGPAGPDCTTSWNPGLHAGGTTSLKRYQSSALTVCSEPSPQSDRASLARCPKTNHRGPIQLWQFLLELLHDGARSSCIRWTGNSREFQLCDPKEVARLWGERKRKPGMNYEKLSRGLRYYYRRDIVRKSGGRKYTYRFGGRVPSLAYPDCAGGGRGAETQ
# Procedure, shortened: as §1
# ELF3 = biological target: T5, ELF3 (Homo sapiens, UniProt P78545 1-371); settings: protein: recombinant; tags: N-terminal GST; dsDNA, one strand shown
# T5 sequence: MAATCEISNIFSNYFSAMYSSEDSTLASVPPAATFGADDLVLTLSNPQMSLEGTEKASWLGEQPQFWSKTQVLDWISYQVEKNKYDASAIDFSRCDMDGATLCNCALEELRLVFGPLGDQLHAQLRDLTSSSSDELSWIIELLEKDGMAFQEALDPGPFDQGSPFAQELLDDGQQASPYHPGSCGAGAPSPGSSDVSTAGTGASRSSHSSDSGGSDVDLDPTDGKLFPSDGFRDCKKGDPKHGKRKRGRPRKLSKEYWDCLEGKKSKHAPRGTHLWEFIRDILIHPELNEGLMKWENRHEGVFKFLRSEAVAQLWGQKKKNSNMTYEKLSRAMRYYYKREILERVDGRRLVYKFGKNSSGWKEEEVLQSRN
# Procedure, shortened: as §1
# CRX = CRX (Homo sapiens, UniProt O43186 1-299); settings: protein: recombinant; tags: N-terminal GST; dsDNA, one strand shown
# Procedure, shortened: as §1
# ETV1 = ETV1 (Homo sapiens, UniProt P50549 1-477); settings: protein: recombinant; tags: N-terminal GST; dsDNA, one strand shown
# Procedure, shortened: as §1
# ERF = biological target: T6, ERF (Homo sapiens, UniProt P50548 1-548); settings: protein: recombinant; tags: N-terminal GST; dsDNA, one strand shown
# T6 sequence: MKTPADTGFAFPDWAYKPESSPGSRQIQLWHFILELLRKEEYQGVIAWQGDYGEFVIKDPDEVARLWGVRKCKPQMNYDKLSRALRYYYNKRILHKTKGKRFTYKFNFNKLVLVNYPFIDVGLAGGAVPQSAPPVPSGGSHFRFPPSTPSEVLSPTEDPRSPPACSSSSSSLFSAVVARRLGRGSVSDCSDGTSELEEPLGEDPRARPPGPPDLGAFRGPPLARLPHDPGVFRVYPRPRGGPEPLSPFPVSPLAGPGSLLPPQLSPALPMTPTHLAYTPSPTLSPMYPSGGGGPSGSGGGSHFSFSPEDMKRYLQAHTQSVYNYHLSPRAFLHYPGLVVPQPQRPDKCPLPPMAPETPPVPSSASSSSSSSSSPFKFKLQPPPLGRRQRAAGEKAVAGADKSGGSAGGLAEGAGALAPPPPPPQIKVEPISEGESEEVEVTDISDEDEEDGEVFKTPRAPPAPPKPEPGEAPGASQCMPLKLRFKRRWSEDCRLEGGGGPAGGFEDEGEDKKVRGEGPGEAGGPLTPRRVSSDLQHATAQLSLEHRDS
# Procedure, shortened: as §1
# ETV3L = biological target: T7, ETV3L (Homo sapiens, UniProt Q6ZN32 1-361); settings: protein: recombinant; tags: N-terminal GST; dsDNA, one strand shown
# T7 sequence: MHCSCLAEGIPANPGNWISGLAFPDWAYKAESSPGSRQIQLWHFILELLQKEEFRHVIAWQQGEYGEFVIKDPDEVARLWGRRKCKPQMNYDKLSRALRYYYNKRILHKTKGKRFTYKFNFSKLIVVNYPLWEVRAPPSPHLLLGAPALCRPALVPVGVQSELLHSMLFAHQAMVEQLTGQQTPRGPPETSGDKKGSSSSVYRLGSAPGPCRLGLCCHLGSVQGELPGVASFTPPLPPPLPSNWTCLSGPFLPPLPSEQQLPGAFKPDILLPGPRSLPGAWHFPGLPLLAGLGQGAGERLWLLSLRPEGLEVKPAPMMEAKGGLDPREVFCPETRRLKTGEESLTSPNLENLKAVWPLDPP
# Procedure, shortened: as §1
# ETS2 = biological target: T8, ETS2 (Homo sapiens, UniProt P15036 1-469); settings: protein: recombinant; tags: N-terminal GST; dsDNA, one strand shown
# T8 sequence: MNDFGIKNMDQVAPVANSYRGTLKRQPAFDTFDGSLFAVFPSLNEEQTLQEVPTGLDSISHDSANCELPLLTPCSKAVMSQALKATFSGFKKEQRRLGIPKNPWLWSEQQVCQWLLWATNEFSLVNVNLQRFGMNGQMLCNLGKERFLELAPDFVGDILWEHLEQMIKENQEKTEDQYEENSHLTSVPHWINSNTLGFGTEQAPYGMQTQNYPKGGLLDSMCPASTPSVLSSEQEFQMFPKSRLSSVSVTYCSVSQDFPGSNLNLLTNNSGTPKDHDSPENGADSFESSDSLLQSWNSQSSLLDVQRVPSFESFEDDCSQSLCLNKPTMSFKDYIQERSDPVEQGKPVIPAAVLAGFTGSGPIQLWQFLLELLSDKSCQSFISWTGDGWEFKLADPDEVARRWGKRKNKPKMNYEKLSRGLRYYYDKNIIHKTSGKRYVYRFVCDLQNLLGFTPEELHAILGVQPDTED
# Procedure, shortened: as §1
# SPDEF = biological target: T9, SPDEF (Homo sapiens, UniProt O95238 1-335); settings: protein: recombinant; tags: N-terminal GST; dsDNA, one strand shown
# T9 sequence: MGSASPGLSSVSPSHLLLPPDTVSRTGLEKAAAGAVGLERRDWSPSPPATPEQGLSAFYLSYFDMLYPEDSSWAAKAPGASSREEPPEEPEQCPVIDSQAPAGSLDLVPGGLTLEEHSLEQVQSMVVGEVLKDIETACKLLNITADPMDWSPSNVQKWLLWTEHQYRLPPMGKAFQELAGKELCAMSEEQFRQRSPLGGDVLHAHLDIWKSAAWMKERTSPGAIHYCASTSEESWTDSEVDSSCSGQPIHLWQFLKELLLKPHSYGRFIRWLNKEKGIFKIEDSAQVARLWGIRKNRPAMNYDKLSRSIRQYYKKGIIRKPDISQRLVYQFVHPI
# Procedure, shortened: as §1
# ETV7 = biological target: T10, ETV7 (Homo sapiens, UniProt Q9Y603 1-341); settings: protein: recombinant; tags: N-terminal GST; dsDNA, one strand shown
# T10 sequence: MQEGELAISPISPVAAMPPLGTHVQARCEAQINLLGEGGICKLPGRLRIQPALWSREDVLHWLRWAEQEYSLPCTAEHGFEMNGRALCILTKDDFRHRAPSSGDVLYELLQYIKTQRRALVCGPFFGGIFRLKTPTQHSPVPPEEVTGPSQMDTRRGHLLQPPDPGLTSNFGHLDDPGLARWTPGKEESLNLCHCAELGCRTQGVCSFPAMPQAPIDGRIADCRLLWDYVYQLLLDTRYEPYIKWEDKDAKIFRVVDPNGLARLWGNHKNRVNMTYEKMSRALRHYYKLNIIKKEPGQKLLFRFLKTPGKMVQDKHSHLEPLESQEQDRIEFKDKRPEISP
# Procedure, shortened: as §1
# ELF5 = biological target: T11, ELF5 (Homo sapiens, UniProt Q9UKW6-2 1-255); settings: protein: recombinant; tags: N-terminal GST; dsDNA, one strand shown
# T11 sequence: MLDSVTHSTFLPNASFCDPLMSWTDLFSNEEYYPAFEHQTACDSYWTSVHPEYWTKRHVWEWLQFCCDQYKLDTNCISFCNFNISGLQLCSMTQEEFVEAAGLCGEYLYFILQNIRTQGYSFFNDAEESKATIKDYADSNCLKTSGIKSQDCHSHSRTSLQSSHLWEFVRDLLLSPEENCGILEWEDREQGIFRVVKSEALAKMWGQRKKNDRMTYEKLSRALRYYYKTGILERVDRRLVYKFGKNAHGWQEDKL
# Procedure, shortened: as §1
# ETV3 = biological target: T12, ETV3 (Homo sapiens, UniProt P41162-2 1-143); settings: protein: recombinant; tags: N-terminal GST; dsDNA, one strand shown
# T12 sequence: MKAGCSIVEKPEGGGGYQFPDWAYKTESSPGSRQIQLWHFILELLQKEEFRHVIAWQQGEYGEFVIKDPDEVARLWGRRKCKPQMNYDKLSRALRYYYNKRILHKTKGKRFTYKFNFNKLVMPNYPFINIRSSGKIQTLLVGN
# Procedure, shortened: as §1
# ETV6 = ETV6 (Homo sapiens, UniProt P41212 1-452); settings: protein: recombinant; tags: N-terminal GST; dsDNA, one strand shown
# Procedure, shortened: as §1
# Chain of ETV6 (P41212 whole entry): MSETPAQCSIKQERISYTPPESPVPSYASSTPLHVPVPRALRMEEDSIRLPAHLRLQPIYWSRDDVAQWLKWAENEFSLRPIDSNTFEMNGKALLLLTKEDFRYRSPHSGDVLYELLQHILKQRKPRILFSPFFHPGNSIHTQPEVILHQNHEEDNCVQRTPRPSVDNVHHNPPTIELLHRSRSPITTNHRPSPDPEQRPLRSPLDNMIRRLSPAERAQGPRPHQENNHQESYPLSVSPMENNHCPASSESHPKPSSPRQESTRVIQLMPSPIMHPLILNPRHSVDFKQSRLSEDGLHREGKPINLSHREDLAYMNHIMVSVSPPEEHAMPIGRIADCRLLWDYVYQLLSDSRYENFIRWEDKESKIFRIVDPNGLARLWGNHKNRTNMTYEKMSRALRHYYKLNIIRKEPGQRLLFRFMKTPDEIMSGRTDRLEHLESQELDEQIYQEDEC
# Chain of HSF1 (Q00613 whole entry): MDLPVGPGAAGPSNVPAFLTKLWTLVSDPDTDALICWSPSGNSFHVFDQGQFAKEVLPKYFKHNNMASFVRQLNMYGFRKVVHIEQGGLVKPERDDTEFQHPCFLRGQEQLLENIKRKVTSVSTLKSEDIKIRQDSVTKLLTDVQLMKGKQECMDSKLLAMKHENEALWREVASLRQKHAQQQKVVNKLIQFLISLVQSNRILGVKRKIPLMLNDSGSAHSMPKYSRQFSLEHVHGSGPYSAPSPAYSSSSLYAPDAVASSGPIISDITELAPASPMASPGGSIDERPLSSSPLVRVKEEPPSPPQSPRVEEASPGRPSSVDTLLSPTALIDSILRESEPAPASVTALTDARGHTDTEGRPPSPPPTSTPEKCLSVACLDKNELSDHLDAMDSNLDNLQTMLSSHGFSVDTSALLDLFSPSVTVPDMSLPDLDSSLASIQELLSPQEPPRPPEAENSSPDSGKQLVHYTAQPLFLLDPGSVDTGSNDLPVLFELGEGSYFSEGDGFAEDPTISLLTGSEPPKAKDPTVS
# Chain of ELF4 (Q99607 whole entry): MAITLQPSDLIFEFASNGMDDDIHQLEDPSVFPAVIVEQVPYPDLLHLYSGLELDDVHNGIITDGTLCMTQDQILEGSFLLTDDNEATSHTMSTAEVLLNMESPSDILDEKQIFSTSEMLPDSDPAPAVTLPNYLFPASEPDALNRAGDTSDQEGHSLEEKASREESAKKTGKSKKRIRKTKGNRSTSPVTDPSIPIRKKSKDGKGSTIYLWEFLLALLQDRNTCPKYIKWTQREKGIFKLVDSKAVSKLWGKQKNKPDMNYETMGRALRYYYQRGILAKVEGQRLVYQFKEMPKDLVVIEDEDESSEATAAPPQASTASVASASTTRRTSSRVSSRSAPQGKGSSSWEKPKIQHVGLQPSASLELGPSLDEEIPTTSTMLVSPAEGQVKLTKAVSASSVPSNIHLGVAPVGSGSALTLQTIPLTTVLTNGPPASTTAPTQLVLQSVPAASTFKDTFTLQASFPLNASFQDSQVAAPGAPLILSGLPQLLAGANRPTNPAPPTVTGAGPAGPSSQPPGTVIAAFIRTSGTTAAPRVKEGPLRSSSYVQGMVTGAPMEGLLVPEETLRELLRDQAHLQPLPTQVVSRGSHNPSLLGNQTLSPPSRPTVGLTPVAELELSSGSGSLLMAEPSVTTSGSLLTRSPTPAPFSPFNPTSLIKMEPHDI
# Chain of ETV1 (P50549 whole entry): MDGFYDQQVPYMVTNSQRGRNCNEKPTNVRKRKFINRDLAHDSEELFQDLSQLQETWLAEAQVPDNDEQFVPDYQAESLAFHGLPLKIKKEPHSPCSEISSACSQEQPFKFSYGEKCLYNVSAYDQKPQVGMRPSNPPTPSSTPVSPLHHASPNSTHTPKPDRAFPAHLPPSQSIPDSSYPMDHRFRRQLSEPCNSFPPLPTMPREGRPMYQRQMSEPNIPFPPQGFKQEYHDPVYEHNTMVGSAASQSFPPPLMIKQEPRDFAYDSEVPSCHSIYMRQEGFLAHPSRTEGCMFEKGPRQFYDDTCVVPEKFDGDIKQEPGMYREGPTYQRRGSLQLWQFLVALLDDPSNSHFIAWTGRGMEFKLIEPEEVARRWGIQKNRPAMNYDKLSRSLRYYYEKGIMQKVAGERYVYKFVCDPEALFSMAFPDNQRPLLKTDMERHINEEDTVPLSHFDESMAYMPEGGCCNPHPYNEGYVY
# Chain of CRX (O43186 whole entry): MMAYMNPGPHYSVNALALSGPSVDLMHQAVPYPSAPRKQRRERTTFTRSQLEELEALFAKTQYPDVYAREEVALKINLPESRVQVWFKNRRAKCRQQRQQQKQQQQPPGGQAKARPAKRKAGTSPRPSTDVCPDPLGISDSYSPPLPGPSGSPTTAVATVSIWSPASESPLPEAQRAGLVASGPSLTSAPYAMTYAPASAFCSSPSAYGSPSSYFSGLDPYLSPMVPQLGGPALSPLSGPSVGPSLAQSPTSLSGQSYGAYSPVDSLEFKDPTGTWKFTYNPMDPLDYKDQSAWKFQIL
# Chain of ETV5 (P41161 whole entry): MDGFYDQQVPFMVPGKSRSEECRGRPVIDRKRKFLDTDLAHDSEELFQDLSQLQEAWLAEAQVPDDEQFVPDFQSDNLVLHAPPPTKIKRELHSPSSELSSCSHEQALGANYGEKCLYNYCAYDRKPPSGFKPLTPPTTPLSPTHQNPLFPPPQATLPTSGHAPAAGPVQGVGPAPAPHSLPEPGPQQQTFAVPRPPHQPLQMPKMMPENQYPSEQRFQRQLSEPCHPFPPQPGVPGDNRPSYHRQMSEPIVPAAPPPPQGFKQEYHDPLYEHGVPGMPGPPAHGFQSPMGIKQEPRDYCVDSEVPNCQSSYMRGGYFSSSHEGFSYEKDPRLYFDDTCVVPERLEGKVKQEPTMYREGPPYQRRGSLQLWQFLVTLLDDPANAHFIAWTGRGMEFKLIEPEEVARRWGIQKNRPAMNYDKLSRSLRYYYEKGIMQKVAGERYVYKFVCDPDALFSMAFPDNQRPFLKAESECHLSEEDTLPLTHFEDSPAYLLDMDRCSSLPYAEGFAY
sequence,measurement,setting,value
ATGTTT,binding signal,FEV,"1.36 fold enrichment (6-mer frequency, TF over GST control)"
same,binding signal,ETV5,"1.4 fold enrichment (6-mer frequency, TF over GST control)"
same,binding signal,HSF1,"1.32 fold enrichment (6-mer frequency, TF over GST control)"
same,binding signal,SPIC,"1.27 fold enrichment (6-mer frequency, TF over GST control)"
same,binding signal,ELF4,"1.3 fold enrichment (6-mer frequency, TF over GST control)"
same,binding signal,ELK4,"1.37 fold enrichment (6-mer frequency, TF over GST control)"
same,binding signal,ETV2,"1.41 fold enrichment (6-mer frequency, TF over GST control)"
same,binding signal,ELF3,"1.34 fold enrichment (6-mer frequency, TF over GST control)"
same,binding signal,CRX,"1.26 fold enrichment (6-mer frequency, TF over GST control)"
same,binding signal,ETV1,"1.26 fold enrichment (6-mer frequency, TF over GST control)"
same,binding signal,ERF,"1.46 fold enrichment (6-mer frequency, TF over GST control)"
same,binding signal,ETV3L,"1.48 fold enrichment (6-mer frequency, TF over GST control)"
same,binding signal,ETS2,"1.29 fold enrichment (6-mer frequency, TF over GST control)"
same,binding signal,SPDEF,"1.37 fold enrichment (6-mer frequency, TF over GST control)"
same,binding signal,ETV7,"1.46 fold enrichment (6-mer frequency, TF over GST control)"
same,binding signal,ELF5,"1.47 fold enrichment (6-mer frequency, TF over GST control)"
same,binding signal,ETV3,"1.47 fold enrichment (6-mer frequency, TF over GST control)"
same,binding signal,ETV6,"1.47 fold enrichment (6-mer frequency, TF over GST control)"
